Reference: the supplement of paper PMC10646978
± gives the standard deviation.

The compounds below were run on RAW-Dual (murine macrophage reporter line) (assay: IRF reporter (Lucia luciferase) activity fold change vs agonist alone; higher = enhanced IRF activity). Details: modulator concentration 10 µM; agonist: 3'3'-cGAMP 10 ug/mL.
How it was run: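 RAW-Dual murine macrophage reporter cells were plated at 50 000 per well in 384-well plates, pin-transferred compound to 10 μM final, and pre-incubated for 1 hour at 37 °C before a PRR agonist was added and the cells incubated overnight. NF-κB activity was read from supernatant SEAP with QUANTI-Blue at 620 nm absorbance, and IRF activity from Lucia luciferase with QUANTI-Luc by luminescence. Each signal was expressed as fold change by dividing by the mean agonist-only control on the same plate. Two replicate plates were averaged, with errors obtained by propagation.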

Compared with `CC(C)(C)c1cc(NCc2ccccn2)n2ncc(-c3ccc(Cl)cc3)c2n1`, `O=C(CCCn1nc(-c2ccc(F)cc2)ccc1=O)Nc1cc(Cl)ccc1Cl` is higher in IRF reporter: 0.296 ± 0.028 for the first, 1.06 ± 0.066 for the second.

`CCC(=O)CC(O)(c1ccccc1)C(F)(F)F` (stereo not given) and `COc1ccc(N2CC(C(=O)NCc3ccccc3C(F)(F)F)CC2=O)cc1` (stereo not given) are within error of each other in IRF reporter: 1.01 ± 0.14 for the first, 1.03 ± 0.051 for the second.

Compared with `CCC1(CC)Cc2ccccc2C(CC(=O)N2CCOCC2)=N1.O=S(=O)(O)O`, `O=C(NCCN1CCOCC1)c1ccc(Cl)cc1` is higher in IRF reporter: 0.601 ± 0.044 for the first, 0.95 ± 0.048 for the second.

`NC(=O)c1cccnc1` and `Cc1cnc(C(=O)O)c[n+]1[O-]` are within error of each other in IRF reporter: 0.912 ± 0.034 for the first, 0.962 ± 0.069 for the second.

Compared with `Cc1cc(=O)[nH]c(-n2nc(C)c(CCC(=O)N3CCN(C)CC3)c2C)n1`, `Cc1cc(CCNC(=O)c2cc3ccccc3s2)nn1C` is lower in IRF reporter: 1.01 ± 0.084 for the first, 0.82 ± 0.032 for the second.

`COc1cc2nccc(Oc3ccc(NC(=O)Nc4cc(C)on4)c(Cl)c3)c2cc1OC` and `COc1cc2nc(N(C)CCCNC(=O)C3CCCO3)nc(N)c2cc1OC.Cl` (stereo not given) are within error of each other in IRF reporter: 0.626 ± 0.028 for the first, 0.382 ± 0.26 for the second.

First: CCN(CC)CCCC(C)Nc1c2ccc(Cl)cc2nc2ccc(OC)cc12 (stereo not given) [Prestw-318]
Second: CCOc1ccc(-c2ccc(=O)n(CCNS(=O)(=O)CCc3ccccc3)n2)cc1
The IRF reporter of the first is lower: 0.0346 ± 0.0049 for the first, 1.2 ± 0.078 for the second.

Going from `CC(C)Sc1ccc(CC(=O)N2C3C=CCC2CC3)cc1` (stereo not given) to `CCCCOc1ccc(CC(=O)NO)cc1`, the IRF reporter falls from 1 ± 0.1 to 0.241 ± 0.0073.

First: COc1cc(O)c2c(=O)cc(-c3ccc(O)cc3)oc2c1
Second: O=c1cc(-c2ccccc2)oc2cc(O)c(O)c(O)c12
The IRF reporter of the first is higher: 0.795 ± 0.11 for the first, 0.649 ± 0.034 for the second.

`COCCN1C(=O)CN(C2CCN(Cc3cc(OC)cc(OC)c3)CC2)C1=O` and `CCCCCCOc1ccc(N2C(=O)CC(N3CCN(Cc4ccc5c(c4)OCO5)CC3)C2=O)cc1` (stereo not given) are within error of each other in IRF reporter: 0.979 ± 0.051 for the first, 0.929 ± 0.032 for the second.

Compared with `CC1c2cccc(O)c2C(=O)C2=C(O)C3(O)C(=O)C(C(N)=O)=C(O)C(N(C)C)C3C(O)C21.Cl` (stereo not given), `COc1cccc2c1C(=O)c1c(O)c3c(c(O)c1C2=O)C[C@@](O)(C(=O)CO)C[C@@H]3O[C@H]1C[C@H](N)[C@H](O)[C@H](C)O1.Cl` is lower in IRF reporter: 0.795 ± 0.041 for the first, 0.101 ± 0.014 for the second.

First: COC(=O)C1=CN(CC2CCCO2)C=C(C(=O)OC)C1c1cccc(F)c1 (stereo not given)
Second: COc1ccc(C2(C#N)CCC(C(=O)O)CC2)cc1OC1CCCC1 (stereo not given)
The IRF reporter of the first is lower: 0.868 ± 0.026 for the first, 1.05 ± 0.048 for the second.

`O=C1C(O)=C(c2ccc([N+](=O)[O-])cc2)C(=O)c2ccccc21` was tested, and the IRF reporter was 0.969 ± 0.038.

Same assay, conditions: modulator concentration 10 µM; agonist: LPS 0.1 ug/mL

`Nc1ncnc2c1ncn2C1OC(COP(=O)(O)O)C(O)C1O` (stereo not given) and `CC1c2cccc(O)c2C(=O)C2=C(O)C3(O)C(=O)C(C(N)=O)=C(O)C(N(C)C)C3C(O)C21.Cl` (stereo not given) are within error of each other in IRF reporter: 1.19 ± 0.13 for the first, 1.14 ± 0.15 for the second.

Compared with `CC1=C(C(=O)OCC(F)(F)C(F)(F)F)C(c2ccccc2)NC(=O)N1` (stereo not given), `CCC(=O)CC(O)(c1ccccc1)C(F)(F)F` (stereo not given) is lower in IRF reporter: 1.34 ± 0.089 for the first, 0.953 ± 0.061 for the second.

`O=C(Cn1cc(S(=O)(=O)c2ccc(F)cc2)c2ccccc21)N1CCCCCC1` and `Cc1ccc(Nc2cc(N3CCCCC3)c(N)c3c2C(=O)c2ccccc2C3=O)cc1` are within error of each other in IRF reporter: 1.2 ± 0.19 for the first, 1.56 ± 0.21 for the second.

`COc1cccc(-c2cc(C(=O)N3CCC(Oc4cc(C)n(C)c(=O)c4)CC3)n(C)n2)c1` and `COCCN1C(=O)CN(C2CCN(Cc3cc(OC)cc(OC)c3)CC2)C1=O` are within error of each other in IRF reporter: 0.964 ± 0.066 for the first, 1.09 ± 0.12 for the second.

Going from `O=C(COc1cccc2ccccc12)NCc1ccncc1` to `CCOc1ccc(-c2ccc(=O)n(CCNS(=O)(=O)CCc3ccccc3)n2)cc1`, the IRF reporter falls from 1.34 ± 0.12 to 0.984 ± 0.07.

`N#Cc1nc(-c2ccc(COc3ccc(Cl)cc3)o2)oc1N1CCCCC1` and `O=C(NCCN1CCOCC1)c1ccc(Cl)cc1` are within error of each other in IRF reporter: 1.57 ± 0.1 for the first, 1.26 ± 0.43 for the second.

Going from `Brc1ccc(CN2C3=NCCCN3c3ccccc32)cc1.Cl` to `COc1ccc(N2CC(C(=O)NCc3ccccc3C(F)(F)F)CC2=O)cc1` (stereo not given), the IRF reporter rises from 0.984 ± 0.049 to 1.2 ± 0.1.

`CN1CCN(CCC=C2c3ccccc3Sc3ccc(S(=O)(=O)N(C)C)cc32)CC1` and `CCC1(CC)Cc2ccccc2C(CC(=O)N2CCOCC2)=N1.O=S(=O)(O)O` are within error of each other in IRF reporter: 0.978 ± 0.078 for the first, 0.964 ± 0.074 for the second.

First: NC[C@@H]1O[C@H](O[C@@H]2[C@@H](CO)OC(O[C@@H]3[C@@H](O)[C@H](N)C[C@H](N)[C@H]3O[C@H]3O[C@H](CN)[C@@H](O)[C@H](O)[C@H]3N)[C@@H]2O)[C@H](N)[C@@H](O)[C@@H]1O.O=S(=O)(O)O (stereo not given in full)
Second: COc1cccc2c1C(=O)c1c(O)c3c(c(O)c1C2=O)C[C@@](O)(C(=O)CO)C[C@@H]3O[C@H]1C[C@H](N)[C@H](O)[C@H](C)O1.Cl
The IRF reporter of the first is higher: 1.02 ± 0.081 for the first, 0.0915 ± 0.01 for the second.

`COc1cc2nc(N3CCN(C(=O)C4COc5ccccc5O4)CC3)nc(N)c2cc1OC` (stereo not given) [Prestw-858] and `COc1cc2nc(N(C)CCCNC(=O)C3CCCO3)nc(N)c2cc1OC.Cl` (stereo not given) are within error of each other in IRF reporter: 1.19 ± 0.075 for the first, 0.996 ± 0.22 for the second.

`Cc1ncn(CC(=O)N2CC(Oc3cccc(C(F)(F)F)n3)C2)c(=O)c1C` and `Cc1cc(=O)[nH]c(-n2nc(C)c(CCC(=O)N3CCN(C)CC3)c2C)n1` are within error of each other in IRF reporter: 1.21 ± 0.086 for the first, 1.05 ± 0.12 for the second.

First: COc1ccccc1C1C(C(C)=O)=C(O)C(=O)N1CCN(C)C (stereo not given)
Second: Cc1cc(CCNC(=O)c2cc3ccccc3s2)nn1C
The IRF reporter of the first is higher: 1.48 ± 0.24 for the first, 1.03 ± 0.06 for the second.

Going from `O=C(Nc1ccc(Cl)cc1)C(Sc1ccccc1)c1ccccc1` (stereo not given) to `O=C(CCCn1nc(-c2ccc(F)cc2)ccc1=O)Nc1cc(Cl)ccc1Cl`, the IRF reporter falls from 1.38 ± 0.26 to 1.03 ± 0.076.

`CC=CCn1c(=O)c2c(nc3n2CC(C(C)(C)C)=NN3)n(C)c1=O` and `CC(C)(C)c1cc(NCc2ccccn2)n2ncc(-c3ccc(Cl)cc3)c2n1` are within error of each other in IRF reporter: 1.28 ± 0.2 for the first, 0.962 ± 0.12 for the second.

`NC(=O)c1cccnc1` and `Cc1cnc(C(=O)O)c[n+]1[O-]` are within error of each other in IRF reporter: 0.984 ± 0.22 for the first, 0.966 ± 0.048 for the second.

`COc1cc2nccc(Oc3ccc(NC(=O)Nc4cc(C)on4)c(Cl)c3)c2cc1OC` and `COc1cc(O)c2c(=O)cc(-c3ccc(O)cc3)oc2c1` are within error of each other in IRF reporter: 0.938 ± 0.066 for the first, 0.959 ± 0.049 for the second.

`CCN(CC)CCCC(C)Nc1c2ccc(Cl)cc2nc2ccc(OC)cc12` (stereo not given) [Prestw-318] and `CCCCOc1ccc(CC(=O)NO)cc1` are within error of each other in IRF reporter: 1.19 ± 0.22 for the first, 0.87 ± 0.19 for the second.

`CC(C)Sc1ccc(CC(=O)N2C3C=CCC2CC3)cc1` (stereo not given) and `COC(=O)C1=CN(CC2CCCO2)C=C(C(=O)OC)C1c1cccc(F)c1` (stereo not given) are within error of each other in IRF reporter: 1.43 ± 0.11 for the first, 1.21 ± 0.19 for the second.

`CCCCCCOc1ccc(N2C(=O)CC(N3CCN(Cc4ccc5c(c4)OCO5)CC3)C2=O)cc1` (stereo not given) and `O=C1C(O)=C(c2ccc([N+](=O)[O-])cc2)C(=O)c2ccccc21` are within error of each other in IRF reporter: 1.38 ± 0.17 for the first, 1.53 ± 0.13 for the second.

Going from `COc1ccc(C2(C#N)CCC(C(=O)O)CC2)cc1OC1CCCC1` (stereo not given) to `O=c1cc(-c2ccccc2)oc2cc(O)c(O)c(O)c12`, the IRF reporter falls from 1.25 ± 0.083 to 1 ± 0.15.
